Results filed as inconclusive are left out. Values without a mark were called inactive. Calls come from the whole dose curve; as a rule, active = well fitted cell-killing curve with a large enough effect in the repeat runs; inconclusive = weak or mixed curves; inactive = flat fitted curve, though single readings scatter.
Assay: qHTS RealTime-Glo MT Cell Viability Assay in HepG2 cells - 8 hour (AID 1224873); note: nearly all actives have a fitted effect of over 55% in size
Settings: RealTime-Glo luminescence; series mostly up to 76.8 µM; viability change, negative = cytotoxic: at the top concentration
Outline: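 Real-time viability: cells seeded at 600 per well together with NanoLuc and cell-permeant prosubstrate, compounds added after 5 h incubation. Luminescence tracked at 0, 8, 16, 24, 32 and 40 h of exposure.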
% is set by controls: 0 for no effect and ±100 for the full control effect.

Q: For `CC1(C)S[C@@H]2[C@H](N=CN3CCCCCC3)C(=O)N2[C@H]1C(=O)O`, which “viability change, negative = cytotoxic” value is on record?
A: The value was 1.87% [at 35.3 µM].

Q: With `COC(=O)C1CC(=O)C(C(=O)OC)CC1=O` (configuration not stated) as the compound, how does the viability change, negative = cytotoxic read?
A: The viability change, negative = cytotoxic was -14.8% [at 6.97 µM].

Q: For `CCCCCCCC/C=C\CCCCCCCC(=O)OCCCC`, which viability change, negative = cytotoxic is on record?
A: Its viability change, negative = cytotoxic is -0.413% [at 15.8 µM].

Q: For `CCc1ccc(C=O)cc1`, which “viability change, negative = cytotoxic” value is on record?
A: The value was -0.752%.

Q: For `CC(C)CC(C)CC(C)CC(C)COC(=O)c1ccccc1C(=O)OCC(C)CC(C)CC(C)CC(C)C` (configuration not stated), which “viability change, negative = cytotoxic” value is on record?
A: The value was 1.85%.

Q: Which “viability change, negative = cytotoxic” value does the source give for `CC1=CCC(C(C)C)=CC1` here?
A: The value was 1.72%.

Q: Which “viability change, negative = cytotoxic” value does the source give for `CCCC/C=C/C=C\C=O` here?
A: The value was -3.83%.

Q: With `CCOC(=O)CC(=O)c1ccccc1` as the compound, how does the “viability change, negative = cytotoxic” value read?
A: Its value is 5.37%.

Q: For `CCCCCCCCOS(=O)(=O)O`, which “viability change, negative = cytotoxic” value is on record?
A: The value was 6.62%.

Q: With `CC(=C(CCOC(=O)C(C)C)SSC(CCOC(=O)C(C)C)=C(C)N(C=O)Cc1cnc(C)nc1N)N(C=O)Cc1cnc(C)nc1N` as the compound, how does the “viability change, negative = cytotoxic” value read?
A: Its value is 2.3% [at 35.3 µM].

Q: For `CC(=O)/C=C/C1C(C)=CCC(C)C1(C)C` (configuration not stated), which “viability change, negative = cytotoxic” value is on record?
A: Its value is 0.288%.

Q: For `C[C@H](N)[C@H](O)c1cccc(O)c1`, which “viability change, negative = cytotoxic” value is on record?
A: The value was 0.751% [at 35.3 µM].

Q: For `BrCCCCCBr`, which “viability change, negative = cytotoxic” value is on record?
A: Its value is 0.31%.

Q: For `CCCCCCCCSCC`, which “viability change, negative = cytotoxic” value is on record?
A: Its value is -0.0184%.

Q: With `Cc1cccc2nccnc12` as the compound, how does the “viability change, negative = cytotoxic” value read?
A: The value was -0.0396%.

Q: For `CNS(=O)(=O)CCc1ccc2[nH]cc(C3CCN(C)CC3)c2c1`, which “viability change, negative = cytotoxic” value is on record?
A: The value was 0.841% [at 35.3 µM].

Q: For `C[C@@H]1O[C@@H](O[C@@H]2[C@@H](O)[C@H](OCCc3ccc(O)c(O)c3)O[C@H](CO[C@@H]3O[C@H](CO)[C@@H](O)[C@H](O)[C@H]3O)[C@H]2OC(=O)/C=C/c2ccc(O)c(O)c2)[C@H](O)[C@H](O)[C@H]1O`, which “viability change, negative = cytotoxic” value is on record?
A: The value was -0.0548%.

Q: With `CN(CCOc1ccc(NS(C)(=O)=O)cc1)CCc1ccc(NS(C)(=O)=O)cc1` as the compound, how does the “viability change, negative = cytotoxic” value read?
A: The value was 2.94% [at 35.3 µM].

Q: Which “viability change, negative = cytotoxic” value does the source give for `Nc1ccc(S(=O)(=O)Nc2ccc(Cl)nn2)cc1` here?
A: Its value is 8.96% [at 35.3 µM].

Q: Which “viability change, negative = cytotoxic” value does the source give for `O=C1c2ccccc2C(=O)N1CCl` here?
A: The value was 0.939%.

Q: Which “viability change, negative = cytotoxic” value does the source give for `O=C1CC(c2ccc(Cl)cc2)CC(=O)N1` here?
A: The value was 5.47% [at 35.3 µM].

Q: Which viability change, negative = cytotoxic does the source give for `N[C@@H](CCC(=O)N[C@@H](CS)C(=O)NCC(=O)O)C(=O)O` here?
A: Its viability change, negative = cytotoxic is -0.362% [at 15.8 µM].

Q: Which viability change, negative = cytotoxic does the source give for `CN1CCN(CC(=O)N2c3ccccc3C(=O)Nc3cccnc32)CC1` here?
A: Its viability change, negative = cytotoxic is 0.562% [at 6.97 µM].

Q: Which “viability change, negative = cytotoxic” value does the source give for `O=C(Nc1ccc(Cl)c(Cl)c1)C1CC1` here?
A: Its value is -7.24% [at 35.3 µM].

Q: For `On1nnc2ccccc21`, which “viability change, negative = cytotoxic” value is on record?
A: Its value is -0.441%.

Q: For `CCCOC(=O)C(C)O` (configuration not stated), which “viability change, negative = cytotoxic” value is on record?
A: Its value is 0.629%.

Q: With `CCC(C)NC(N)=O` (configuration not stated) as the compound, how does the “viability change, negative = cytotoxic” value read?
A: Its value is 1.54%.

Q: Which “viability change, negative = cytotoxic” value does the source give for `CC(C)N(c1ccccc1)C(C)C` here?
A: The value was 0.118%.

Q: For `OCCC(F)(F)C(F)(F)C(F)(F)C(F)(F)C(F)(F)C(F)(F)C(F)(F)C(F)(F)F`, which “viability change, negative = cytotoxic” value is on record?
A: Its value is 5.96%.

Q: For `CC(C)=CCOC(=O)c1ccccc1`, which “viability change, negative = cytotoxic” value is on record?
A: Its value is -0.0509%.

Q: With `CC(=O)NCc1c(I)c(NC(C)=O)c(I)c(C(=O)O)c1I` as the compound, how does the “viability change, negative = cytotoxic” value read?
A: Its value is -5.78% [at 35.3 µM].

Q: Which “viability change, negative = cytotoxic” value does the source give for `COC(=O)[C@@H]1[C@H]2C[C@H]3c4[nH]c5ccccc5c4CCN3C[C@@H]2CC[C@@H]1O` here?
A: Its value is 0.129% [at 35.3 µM].

Q: With `CC(=O)OC(C)OC(=O)C(C)c1ccc(-c2ccccc2)c(F)c1` (configuration not stated) as the compound, how does the “viability change, negative = cytotoxic” value read?
A: Its value is 0.59% [at 35.3 µM].

Q: For `COc1ccc(S(=O)(=O)N2c3ccc(Cl)cc3[C@@](O)(c3ccccc3Cl)[C@H]2C(=O)N2CCC[C@@H]2C(N)=O)cc1OC`, which “viability change, negative = cytotoxic” value is on record?
A: Its value is -9.93% [at 35.3 µM].

Q: With `CC(COC(C)(C)C)OCCCO` (configuration not stated) as the compound, how does the “viability change, negative = cytotoxic” value read?
A: The value was 1.39%.

Q: With `NS(=O)(=O)c1cc2c(cc1Cl)CN(C1CCCCC1)C2=O` as the compound, how does the “viability change, negative = cytotoxic” value read?
A: The value was -5.36% [at 35.3 µM].

Q: Which “viability change, negative = cytotoxic” value does the source give for `CC(=O)NCCCCCC(=O)O` here?
A: The value was 1.07% [at 35.3 µM].
